The campaign covered roughly 69,000 compounds. About 8,600 (12%) showed an effect of 50% or more. Only a selection was taken, and strong results are over-represented in it overall.

This experiment has as its system Plasmodium berghei. As to the kind of experiment: Screen against P. berghei liver stage (PbLuc), transformed with Luciferase, at 10uM. Type of experiment: functional, HepG2. The settings on record: tested at 10 uM.
Take `CN1CCN(c2nc(O)c3c(-c4ccccn4)ccnc3n2)CC1`: the INHIBITION is recorded as -33.2%. With `c1cncc(COCC2CN(Cc3ccco3)Cc3nccn3C2)c1` (centres undefined), the INHIBITION is reported as -6.39%. With `O=C(C1CC1)N1CC2(CCN(CC3CC3)CC2)c2cc(F)ccc21` the figure was -15.9%; with `CCS(=O)(=O)CCCOc1nc(-c2ccccc2Cl)no1`, 50%. Take `CCCn1cc(-c2cc(-c3cnc(OC)nc3)c(C#N)c(N)n2)c(C)n1`: the INHIBITION was found to be 25.1%.

With `CCCS(=O)(=O)N1CCC(NC(=O)c2cc(CC)c(C)s2)CC1`, the INHIBITION is given as 2.91%. In the case of `c1ccc(CN2CCC3(COCc4cnc(NCC5CC5)nc43)C2)cc1` (centres undefined), the INHIBITION turned out to be 43.9%. `Cc1nc(C)c(C(=O)Nc2ccc(-c3nnc(N(C)C)o3)cc2)o1`: the INHIBITION was 6.02%. With `CCN(CC)c1nc2ccsc2c(=O)n1CCC(=O)NCc1ccco1` the figure was 55.7%; with `CN(Cc1nnc(-c2ccco2)o1)C(C(N)=O)c1cccc(F)c1` (centres undefined), 61.5%; with `N#Cc1cn[nH]c1NCc1cc(Br)ccc1O`, 27.5%. On to `COCCCC1(CO)CCCN(Cc2ccc(F)c(OC)c2)C1` (centres undefined), for which the INHIBITION is -58.9%. Consider `Cn1ncnc1NS(=O)(=O)c1ccc(F)cc1`, for which the INHIBITION was found to be -3.59%. With `COc1ccccc1CC(=O)N(C)Cc1cc(C)on1`, the INHIBITION is 10%. With `CC(C)n1nc(CN2CCCC2=O)c2c1CN(C(=O)c1ccco1)C2` the figure was 39.5%.

Take `c1ccc(-c2nnn3c2COC(CNCC2CCOCC2)C3)cc1` (centres undefined): the INHIBITION is reported as 44.9%. On to `O=C(c1ccc2c(c1)OCO2)N1CCCSCC1CN1CCCC1` (centres undefined), for which the INHIBITION is recorded as 3.16%. Turning to `CCN1CCC2(CC1)CN(CCO)c1ccccc12`, the INHIBITION is on record as -7.94%. In the case of `CCN1CCC2(CC1)OCCN2C(=O)c1cc(Cl)c(OC)c(Cl)c1` it was 59.5%; in that of `COCc1cc(N2CCOCC2)n2nccc2n1`, -11.9%. Turning to `Cn1ccnc1SCCNC1CCN(c2nc3ccccc3s2)CC1`, the INHIBITION is on record as 34.1%. Take `NC(=O)C1CCN(C(=O)CCn2ccc3ccc(F)cc32)CC1`: the INHIBITION is listed as 33%. In the case of `Cc1nnnn1CCC(=O)N1CCC2(CCC(=O)N(CC3CC3)C2)CC1`, the INHIBITION is reported as 8.38%. Consider `CN(C)C(=O)N1CCC2(CC1)NC(=O)c1ccccc12`, for which the INHIBITION is on record as -13.9%.

For `CC(C)CN1CCS(=O)(=O)[C@@H]2CCN(S(=O)(=O)c3ccccc3)CC[C@@H]21`, the INHIBITION is 8.85%.

Take `Cc1cc(C)n(-c2ccc(CNCc3ccc(C)o3)cn2)n1`: the INHIBITION is reported as 34.75%. With `COCc1nc(C(=O)NS(=O)(=O)c2ccc(OC)c(C)c2)cs1` the figure was 52.6%; with `Cc1noc(CN(Cc2cccc(C#N)c2)Cc2cccs2)n1`, 1.98%. Turning to `CC1CCCN1Cc1cccc(C(=O)Nc2ccc3c(c2)CCC3=O)c1` (centres undefined), the INHIBITION was found to be 58.6%. In the case of `CCC(=O)N1CCC2(CC1)CN(CCO)Cc1ccccc12` it was -16.2%; in that of `Cc1nc(C2CCCN2C(=O)CCc2ccccc2)ncc1C(N)=O` (centres undefined), 18.3%. Take `COc1cccc(CC(=O)N2CCCC(c3nncn3C)C2)c1` (centres undefined): the INHIBITION was -26.6%. Turning to `O=C1CCOC[C@]2(CN(Cc3ccccc3)C[C@H]2c2cccnc2)N1`, the INHIBITION is given as 20.6%.

With `CN(C)c1ncccc1CNC(=O)N1CCCC1c1ccsc1` (centres undefined), the INHIBITION came to -0.847%. On to `COCCNC(=O)[C@@]12CCO[C@@H]1CCN(Cc1ccc(OC)cc1)C2`, for which the INHIBITION worked out at 39.2%. For the molecule `CC1(C2CCN(CCCC(=O)O)CC2)CN(Cc2ccccc2)C(=O)O1` (centres undefined), the INHIBITION is recorded as 7.52%.

Take `CCS(=O)(=O)c1ncc(CN2CCN(C)CC2)n1CCc1ccccc1`: the INHIBITION is 38.7%. Regarding `CC(C)n1nc2c(cc1=O)CN(CCCN1CCCC1=O)CC2`, the INHIBITION was determined as 11.9%. As for `CN(C)c1ncccc1CNS(=O)(=O)c1ccc(C(N)=O)cc1`, the INHIBITION was -3.2%. In the case of `c1ccc(OCC2CC3(CCN(c4ncccn4)CC3)CO2)nc1` (centres undefined) it was -34%; in that of `CCc1nnc2n1CCN(Cc1cccc3c1OCCO3)C2`, 50.35%. `NCC1CCC(C(NC(=O)CC2CCCC2)c2ccccn2)CC1` (centres undefined): the INHIBITION worked out at 1.11%. `Cc1nc(N2CCN(C)CC2)ncc1C(=O)N1CCCCCC1`: the INHIBITION amounted to 51.7%.

On to `CS(=O)(=O)CCOCCNc1ccc(Br)cn1`, for which the INHIBITION worked out at -3.08%. For `CC(C)(C)C(=O)NCC(=O)NCCc1nc(C(F)(F)F)cs1`, the INHIBITION is listed as 15%. On to `CCCS(=O)(=O)CCN1CCN(C(C#N)c2ccccc2)CC1` (centres undefined), for which the INHIBITION is listed as -4.93%. Consider `Cc1cc(CN2CCOC(CN(C)C)C2)no1` (centres undefined), for which the INHIBITION is given as 53.8%.

In the case of `CN(C)C[C@H]1OC[C@@H]2CCN(C(=O)Cc3cccs3)C[C@@H]21`, the INHIBITION was found to be 13.7%. In the case of `O=C(N[C@H]1CCCC[C@@H]1O)c1ccc2nc(-c3ccccc3)[nH]c2c1` it was -85.3%. Consider `COc1cc(F)ccc1NC(=O)NC(C)C(=O)NC(C)(C)C` (centres undefined), for which the INHIBITION is 50.1%. `COCC1CN(C(=O)c2ccnnc2)Cc2ncnn2C1` (centres undefined): the INHIBITION is on record as -41.6%. As for `COCCN1C(=O)CCC12CCC(NCc1ccc(OC)cc1)CC2` (centres undefined), the INHIBITION is on record as 15.3%. With `FC(F)(F)C1CN(Cc2cnc3c(-c4ccccc4)cnn3c2)CCO1` (centres undefined) the figure was 25.9%.

For `COc1ccccc1C1(CNc2nnc(C)c(C)c2C#N)CCCC1`, the INHIBITION is given as 97.1%.

Values taken from ChEMBL document CHEMBL4513216, “Probing the Open Global Health Chemical Diversity Library for Multistage-Active Starting Points for Next-Generation Antimalarials” (ACS Infect Dis, 2020).
